Screening results: PubChem, National Center for Advancing Translational Sciences (NCATS)
Most compounds without a hit are left out; they make up all but 2.3% or so of the library.
USP1 inh: blocks the human USP1/UAF1 deubiquitinase complex; Potency, µM (doses to about 57.1 µM), for inactives: top-dose activity change, negative = inhibition, actives largely listed as inhibitors; recombinant USP1/UAF1, Ub-Rhodamine cleavage fluorescence; actives 0.23% (n = 390,000); O94782; further: potency means the concentration at half of the fitted maximal effect; nearly all actives have a fitted effect of over 60% in size
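USP1/UAF1 complex (1 nM) preincubated 15 min at room temperature with compound, then Ub-Rho substrate (150 nM final) added. Kinetic fluorescence at 480/540 nm over 6 reads at 60 s intervals; 50 mM HEPES pH 7.8, 0.5 mM EDTA, 0.1 mg/ml BSA, 1 mM TCEP, 0.01% Tween-20.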
Tau fluor cs: counter-screen for tau fibril formation inhibitors; Potency, µM (titrated, usually from 57.7 µM), for inactives: top-dose activity change, negative = decrease; actives 0.93% (n = 280,000); AID 1463; tau K18 P301L Alexa594 fluorescence, heparin fibrillization; further: potency means the concentration at half of the fitted maximal effect; nearly all actives have a fitted effect of over 55% in size
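Human K18 P301L tau (15 uM unlabeled plus 0.24 uM Alexa 594-labeled, final) in 100 mM sodium acetate pH 7 was mixed with compound and 20 uM heparin and incubated 6 hr at 37 C.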
Coupling enz: inhibits coupling enzyme system, counter-screen for aldolase hits; coupling enzyme system counterscreen, AmpLite Red fluorescence; activity change, negative = inhibition, % at 58.2 µM, hits read low; actives 0.67% (n = 290,000); AID 2472; in the data active means activity change below about -30%
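Compounds tested against the coupling enzymes alone at 57.5 uM final; readout was AmpLite Red fluorescence (525/598 nm) after 20 min at RT.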
Tau fibril FP: blocks human tau fibril formation measured by polarization; P10636; K18 P301L tau heparin fibrillization, Alexa594 FP, 6 h; Potency, µM (series often up to 57.7 µM), for the others: at the highest dose activity, negative = inhibition, most hits filed as inhibitors; actives 0.39% (n = 280,000); AID 1468; further: potency means the concentration at half of the fitted maximal effect; nearly all actives have a fitted effect of over 55% in size
Target sequence (P10636 561-689 P618L limits assumed): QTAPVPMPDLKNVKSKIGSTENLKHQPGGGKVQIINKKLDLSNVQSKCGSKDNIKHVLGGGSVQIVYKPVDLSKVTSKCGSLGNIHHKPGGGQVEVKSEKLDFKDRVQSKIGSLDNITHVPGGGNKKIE
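Quantitative HTS format: compounds meet 15 uM recombinant K18 P301L tau and Alexa 594-tau tracer in 100 mM sodium acetate pH 7; 20 uM heparin triggers fibrillization at 37 C over 6 hr; FP gives the signal.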
Tau fibril ThT: tau fibrillization inhibition (ThT binding) | actives 2.1% (n = 270,000) | Potency, µM (top dose mostly 57.4 µM), for the others: at the highest dose activity, negative = inhibition, most hits filed as inhibitors | recombinant tau K18 P301L (four-repeat tau fragment), heparin-induced fibrillization, ThT fluorescence | P10636; further: potency means the concentration at half of the fitted maximal effect; nearly all actives have a fitted effect of over 55% in size
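In this qHTS, human K18 P301L tau is incubated with compound and heparin for 6 hr at 37 C, and Thioflavin T fluorescence then reports fibril load.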
Starred values were filed as active, the others as inactive; ? = inconclusive; / = no result shown; [ ] = dose if it differs, or a comment. Unless noted, the call rests on the fitted dose curve; in most records, active means well fitted curve in the direction sought with a large enough effect; inconclusive means small, poorly fitted or top-dose-only effect, or another doubt; inactive means no such curve, though single readings can be large; an effect the other way counts as inactive or inconclusive. On the % scale 0 is the no-effect control and ±100 the full control effect.

SMILES	USP1 inh	Tau fluor cs	Coupling enz	Tau fibril FP	Tau fibril ThT
Cc1[nH]nc(Nc2ccc(C(C)C)cc2)c1[N+](=O)[O-]	-10%	?	2	-1%	13µM*
COc1ccc(NC(=S)N(CCc2c(C)[nH]c3ccc(C)cc23)Cc2ccco2)cc1	?	14µM*[quencher]	1	?	?
Cc1ccc(-c2[nH]c3ccccc3c2C(C[N+](=O)[O-])c2ccco2)cc1 (centres undefined)	-20%	13µM*[quencher]	-13	-15%	?
Cc1ccccc1NC(=O)CSc1nnc(-c2ccco2)c(-c2ccco2)n1	-19%	?	2	8.9µM*	7.9µM*
CCN(CC)c1ccc(/C=N/NS(=O)(=O)c2ccc(C)c([N+](=O)[O-])c2)cc1	-21%	?	0	-3%	?
O=C1ON=C(c2ccccc2)/C1=C/c1ccc(-c2ccccc2[N+](=O)[O-])o1	?	-26%	-7	7%	?
C[C@@H]1CN([C@H](C)CO)C(=O)CCCn2cc(nn2)CO[C@H]1CN(C)C(=O)OCc1ccccc1	-5%	/	/	/	/
N=C1/C(=C\c2coc3ccccc3c2=O)C(=O)N=C2SC=CN12	28µM*	-28%	-1	-4%	?
O=c1c(O)c(-c2ccc(O)c(O)c2)oc2cc(O)ccc12	-7%	?	-7	9%	5µM*
COc1cc(/C=C(\C#N)C(=O)c2c[nH]c3ccccc23)cc(OC)c1O	28µM*	-8%	-14	9%	16µM*
COC(=O)c1sccc1S(=O)(=O)N1CCN(c2ccc(C)cc2C)CC1	?	?	/	-2%	-15%
Nc1ccc2cn[nH]c2c1	-26%	-11%	-32*	?	?
N#CCCCS(=O)(=O)c1nnnn1-c1ccc(F)cc1Br	/	-9%	3	-2%	?
O=c1[nH][nH]c(-c2ccccc2O)c1C(C[N+](=O)[O-])c1ccccc1 (centres undefined)	-12%	-8%	2	8%	-18%
CC(=O)N1CCC2(CC1)CCN(c1ncccn1)CC2	/	/	-1	/	/
CCC(=O)NNc1ncnc2c1cnn2-c1ccc(C)c(Cl)c1	-2%	?	/	-9%	-9%
O=C(N/N=C/c1ccc(N2CCOCC2)cc1)c1ccc(O)cc1	-14%	-21%	2	9%	5µM*
S=C(c1ccc(-c2ccc(Cl)c(Cl)c2)o1)N1CCOCC1	-5%	-25%	-2	-3%	10µM*
O=C(CN1CCN(C(=O)CCC(=O)N2CCC(c3ccccc3)=N2)CC1)Nc1ccc(F)cc1	-4%	/	/	/	/
NS(=O)(=O)c1ccc(Sc2nc3ccccc3s2)c([N+](=O)[O-])c1	-14%	?	0	4%	/
NC(=O)c1ccc(N=C2C(=O)Nc3ccc([N+](=O)[O-])cc32)cc1	14µM*	-6%	-30*	?	?
C=CCS/C(N)=N\N=C\c1c(O)ccc2ccccc12	-28%	11µM*[quencher]	-7	9%	?
Nc1c(C(=O)Nc2ccc(Br)cc2)sc2nc(-c3ccco3)ccc12	-4%	?	1	5%	5µM*
O=C(NNc1c2ccccc2nc2ccccc12)C(O)c1ccccc1 (centres undefined)	-5%	?	-7	11%	14µM*
CC1=NN(C(N)=S)C(=O)C1N=Nc1ccccc1C (centres undefined)	-20%	-15%	6	4%	10µM*
SMILES	USP1 inh	Tau fluor cs	Coupling enz	Tau fibril FP	Tau fibril ThT
Cc1cc(C)cc(NS(=O)(=O)c2ccc3[nH]cc(C(=O)NCc4ccccc4Cl)c(=O)c3c2)c1	?	?	/	3.2µM*	5%
Nc1ccc2[nH]ncc2c1	?	-29%	-42*	?	?
O=C(Nc1ccc2[nH]c(=S)sc2c1)c1ccccc1	-6%	-12%	2	3%	-16%
Cc1cc(C)n2nc(/C(C#N)=C/c3ccccn3)c(C#N)c2n1	-13%	?	-3	?	22µM*
CC(C)C(=O)Nc1ccc(NC(=S)NC(=O)c2ccc([N+](=O)[O-])cc2)cc1	-10%	-28%	-1	-2%	7.1µM*
COc1ccc(CNC(=O)[C@H](C)NC(=O)C2CCN(C(=O)[C@@H](N)Cc3ccccc3)CC2)cc1	12%	/	0	/	/
Nc1ncc(N=Nc2cc(C(=O)O)ccc2Cl)s1	?	-28%	1	?	14µM*
CC(=O)c1ccc(N(C)C)c2c(N(C)C)cccc12	-16%	-3%	-55*	-1%	-3%
CCOc1ccc(-c2n[nH]c(C)c2-c2ccccc2OC)c(O)c1	-7%	-6%	-12	4%	0%
CC/C(=N/Nc1ccccc1C)c1cnnc(SC)n1	-3%	-20%	-2	?	3.5µM*
Cc1nn(CCCC(=O)Nc2ccccc2C(F)(F)F)c(=O)c2nn(-c3ccccc3)c(C)c12	-13%	-2%	/	-9%	6%
N#Cc1sc2nc(-c3ccccc3)cc(-c3ccco3)c2c1N	4µM*	?	-21	-1%	?
CCCSC1=N/C(=C\C=C\c2ccco2)C(=O)S1	-16%	?	0	?	14µM*
CC1CCC(C(C)C)C(OC(=O)COC(=O)c2ccc(=O)[nH]c2)C1 (centres undefined)	-17%	-15%	7	2%	-13%
CCOC(=O)C1Nc2ccc(C(=O)O)cc2C2C=CCC12 (centres undefined)	18µM*	/	-13	/	/
Cc1ccc(C(=O)c2cn(Cc3cccc(Cl)c3)c3nc(C)ccc3c2=O)cc1	-30%	1%	/	?	-5%
Cc1oc(=O)cc(OCc2ccccc2)c1C	-27%	/	/	/	/
COc1ccc(Cl)cc1Nc1nc(-c2sc(NC(=O)c3ccccc3)nc2C)cs1	/	?	1	9%	?
COc1ccc(Cl)cc1Nc1nc2ccc(C(=O)c3ccccc3)cc2n2cnnc12	4%	-20%	/	1%	-8%
O=C1CCCC/C1=C\Nc1ccc(O)cc1	-3%	?	-68*	?	16µM*
O=C(NCc1nc2ccccc2n1Cc1ccccc1Cl)c1ccccc1	?	-10%	/	-4%	-3%
CNc1nc(N/N=C/c2ccc([N+](=O)[O-])cc2)nc(Nc2ccccc2)n1	-17%	16µM*[quencher]	-1	-7%	4µM*
CC(NC(=O)c1ccc(Cl)cc1)c1nnc(SCC(=O)NC2=NCCS2)n1C (centres undefined)	-12%	/	5	/	/
